In the supplement of paper PMC12067926:

Key:
Test in all cases: relative growth (AUC of 72 h growth curve relative to DMSO control, dAUC) (ratio); higher = more growth (less inhibition), active = hit call of the paper
Conditions in all cases: 20 µM;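 active = growth AUC significantly below the DMSO wells by Dunnett test; inactive = the rest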
[1] = test system: Prolinoborus 1 (Prolinoborus fasciculus)
Summary of the method: (§1)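 Cultures grown to carrying capacity in Luria–Bertani medium, drawn from Icelandic stream sediment and Silwood Park soil isolates and whole sediment communities, were diluted 1:100 into 96-well plates with each chemical at 20 µM (1% DMSO) and read at A600 hourly for 72 h. The spline-integrated area under the growth curve, divided by the mean of the DMSO controls, is reported as relative growth (dAUC). Values are means of three biological replicates.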

[2] = test system: Pseudomonas 1 (Pseudomonas baetica)
Summary of the method: as §1

[3] = test system: Pseudomonas 2 (Pseudomonas vancouverensis)
Summary of the method: as §1

[4] = test system: Pseudomonas 3 (Pseudomonas mandelii)
Summary of the method: as §1

[5] = test system: Pseudomonas 4 (Pseudomonas peli)
Summary of the method: as §1

[6] = test system: Pseudomonas 5 (Pseudomonas baetica)
Summary of the method: as §1

[7] = test system: Pseudomonas 6 (Pseudomonas sp.)
Summary of the method: as §1

[8] = test system: Rhizobium 1 (Rhizobium herbae)
Summary of the method: as §1

[9] = test system: Serratia 1 (Serratia sp. 2015-2462-01)
Summary of the method: as §1

[10] = test system: Sphingomonas 2 (Sphingomonas sp.)
Summary of the method: as §1

Measured: relative growth

CC(COc1ccc(Oc2ccccc2)cc1)Oc1ccccn1 (stereo not given)
inactive: [1] 1.03 | [2] 1.02 | [3] 1 | [4] 1.01 | [5] 1.05 | [6] 1.01 | [7] 1.08 | [8] 0.97 | [9] 0.987 | [10] 1.14

CCNC(=O)NC(=O)/C(C#N)=N/OC
inactive: [1] 0.954 | [2] 0.924 | [3] 0.96 | [4] 0.993 | [5] 0.981 | [6] 0.986 | [7] 1.03 | [8] 1.06 | [9] 1 | [10] 0.919

O=C(O)COc1ccc(Cl)cc1Cl
inactive: [1] 1.01 | [2] 0.923 | [3] 0.971 | [4] 1.04 | [5] 1.01 | [6] 0.997 | [7] 1.07 | [8] 1.03 | [9] 0.96 | [10] 1.04

CC1(C)[C@H](/C=C(\Cl)C(F)(F)F)[C@@H]1C(=O)OC(C#N)c1cccc(Oc2ccccc2)c1 (stereo not given in full)
inactive: [1] 0.983 | [2] 1.07 | [3] 1.02 | [4] 1.05 | [5] 0.999 | [6] 1.08 | [7] 1.16 | [8] 1.28 | [9] 1.01 | [10] 0.868

CCCC(Cn1cncn1)c1ccc(Cl)cc1Cl (stereo not given)
inactive: [1] 0.988 | [2] 1.01 | [3] 0.994 | [4] 1.02 | [5] 1.07 | [6] 1.01 | [7] 0.993 | [8] 1.04 | [9] 0.994 | [10] 1.03

COP(=O)(OC)OC=C(Cl)Cl
inactive: [1] 0.895 | [2] 1.08 | [3] 0.963 | [4] 1.04 | [5] 0.963 | [6] 1.01 | [7] 0.982 | [8] 1.01 | [9] 0.96 | [10] 0.823

CC[C@H](C)[C@H]1O[C@]2(C=C[C@@H]1C)C[C@@H]1C[C@@H](C/C=C(\C)[C@@H](O[C@H]3C[C@H](OC)[C@@H](O[C@H]4C[C@H](OC)[C@@H](O)[C@H](C)O4)[C@H](C)O3)[C@@H](C)/C=C/C=C3\CO[C@@H]4[C@H](O)C(C)=C[C@@H](C(=O)O1)[C@]34O)O2.CO[C@H]1C[C@H](O[C@H]2[C@H](C)O[C@@H](O[C@@H]3/C(C)=C/C[C@@H]4C[C@@H](C[C@]5(C=C[C@H](C)[C@@H](C(C)C)O5)O4)OC(=O)[C@@H]4C=C(C)[C@@H](O)[C@H]5OC/C(=C\C=C\[C@@H]3C)[C@]54O)C[C@@H]2OC)O[C@@H](C)[C@@H]1O
inactive: [1] 0.894 | [2] 1.05 | [3] 1.01 | [4] 1.03 | [5] 1.02 | [6] 1.13 | [7] 1.04 | [8] 0.807 | [9] 0.958 | [10] 0.717

Cc1cc(C2CC2)nc(Nc2ccccc2)n1
inactive: [1] 1.03 | [2] 1.11 | [3] 1 | [4] 1.03 | [5] 0.976 | [6] 0.991 | [7] 0.966 | [8] 1.06 | [9] 0.969 | [10] 0.951

CCOP(=S)(OCC)Oc1cc(C)nc(C(C)C)n1
inactive: [1] 0.91 | [2] 0.877 | [3] 1.01 | [4] 1.04 | [5] 0.919 | [6] 0.98 | [7] 1.12 | [8] 0.904 | [9] 0.958 | [10] 0.988

COc1ccc(C(=CC(=O)N2CCOCC2)c2ccc(Cl)cc2)cc1OC (mixture of isomers)
inactive: [1] 0.994 | [2] 1.09 | [3] 0.999 | [4] 1.03 | [5] 1.01 | [6] 0.972 | [7] 0.951 | [8] 1.02 | [9] 0.978 | [10] 1.12

CSc1nnc(C(C)(C)C)c(=O)n1N
inactive: [1] 0.951 | [2] 0.717 | [3] 0.997 | [4] 0.984 | [5] 1.01 | [6] 0.998 | [7] 0.948 | [8] 0.958 | [9] 0.995 | [10] 0.779

ClC1C(Cl)C(Cl)C(Cl)C(Cl)C1Cl (stereo not given)
inactive: [1] 0.987 | [2] 1.04 | [3] 0.993 | [4] 0.99 | [5] 0.982 | [6] 1.04 | [7] 1.02 | [8] 0.826 | [9] 0.97 | [10] 0.949

CCc1cccc(C)c1N(C(=O)CCl)[C@@H](C)COC
inactive: [1] 1.01 | [2] 1.09 | [3] 0.996 | [4] 1 | [5] 0.993 | [6] 1.03 | [7] 1.13 | [8] 0.952 | [9] 0.985 | [10] 0.791

CS(=O)(=O)c1cc(C(F)(F)F)ccc1C(=O)c1cnoc1C1CC1
inactive: [1] 1 | [2] 0.985 | [3] 1.02 | [4] 1.01 | [5] 1.02 | [6] 0.96 | [7] 0.911 | [8] 1.11 | [9] 1.06 | [10] 1.11

OC(Cn1cncn1)(c1ccc(F)cc1)c1ccccc1F (stereo not given)
inactive: [1] 0.985 | [2] 0.993 | [3] 0.999 | [4] 1.03 | [5] 1.02 | [6] 1 | [7] 0.961 | [8] 0.971 | [9] 0.991 | [10] 1.03

CCCN(CCC)C(=O)SCc1ccccc1
inactive: [1] 1.01 | [2] 1.03 | [3] 1.05 | [4] 1.09 | [5] 0.979 | [6] 1.06 | [7] 1.13 | [8] 1.05 | [9] 0.998 | [10] 1.06

COC(=O)N(OC)c1ccccc1COc1ccn(-c2ccc(Cl)cc2)n1
inactive: [1] 1.01 | [2] 1.13 | [3] 1.04 | [4] 1.03 | [5] 1 | [6] 1.02 | [7] 1.15 | [8] 0.863 | [9] 0.984 | [10] 1.05

COCC(=O)N(c1c(C)cccc1C)[C@H](C)C(=O)OC
inactive: [1] 0.988 | [2] 0.997 | [3] 0.974 | [4] 1.09 | [5] 1.03 | [6] 1.01 | [7] 1.01 | [8] 1.13 | [9] 0.965 | [10] 1.02

Clc1ccc(C(c2ccc(Cl)cc2)C(Cl)(Cl)Cl)cc1
inactive: [1] 1.08 | [2] 1.07 | [3] 0.992 | [4] 1.02 | [5] 0.985 | [6] 1.05 | [7] 1.16 | [8] 1.07 | [9] 1.05
active: [10] 0.0545

CCC(CC)Nc1c([N+](=O)[O-])cc(C)c(C)c1[N+](=O)[O-]
inactive: [1] 0.939 | [2] 1.13 | [3] 0.981 | [4] 1.03 | [5] 0.949 | [6] 1.05 | [7] 1.04 | [8] 0.957 | [9] 0.929 | [10] 0.998

CCCCN(CCCC)SN(C)C(=O)Oc1cccc2c1OC(C)(C)C2
active: [2] 0.618
inactive: [1] 0.949 | [3] 1.03 | [4] 1.07 | [5] 1.01 | [6] 1.03 | [7] 1.18 | [8] 0.946 | [9] 0.977 | [10] 0.798

C[N+]1(C)CCCCC1
inactive: [1] 0.974 | [2] 0.972 | [3] 0.981 | [4] 1.02 | [5] 1.05 | [6] 1.04 | [7] 1.03 | [8] 1.02 | [9] 1.03 | [10] 0.999

CCCCOC(=O)[C@H](C)Oc1ccc(Oc2ccc(C#N)cc2F)cc1
inactive: [1] 1.02 | [2] 0.985 | [3] 1.08 | [4] 1.07 | [5] 0.967 | [6] 1.06 | [7] 1.17 | [8] 1.07 | [9] 1 | [10] 1.1

O=C1C=C(N(Cc2ccc(Cl)nc2)CC(F)F)CO1
inactive: [1] 0.95 | [2] 1.15 | [3] 0.993 | [4] 1.06 | [5] 0.993 | [6] 0.988 | [7] 1.06 | [8] 0.978 | [9] 0.962 | [10] 0.914

CO/C=C(/C(=O)OC)c1ccccc1COc1cccc(C(F)(F)F)n1
inactive: [1] 0.929 | [2] 1.02 | [3] 0.958 | [4] 0.991 | [5] 0.97 | [6] 1.05 | [7] 1.11 | [8] 0.96 | [9] 0.966 | [10] 1

CC1COC(Cn2cncn2)(c2ccc(Oc3ccc(Cl)cc3)cc2Cl)O1 (stereo not given)
inactive: [1] 1.04 | [2] 1.06 | [3] 0.99 | [4] 1.06 | [5] 1.01 | [6] 1.03 | [7] 1.08 | [8] 0.952 | [9] 1.01 | [10] 1.06

COC(=O)Nc1nc2ccccc2[nH]1
inactive: [1] 1.03 | [2] 1.05 | [3] 0.975 | [4] 1 | [5] 1.01 | [6] 1.05 | [7] 1.08 | [8] 0.944 | [9] 0.978 | [10] 0.732

CCC(=O)Nc1ccc(Cl)c(Cl)c1
inactive: [1] 0.951 | [2] 1.04 | [3] 0.975 | [4] 0.984 | [5] 0.928 | [6] 1.01 | [7] 1.02 | [8] 0.817 | [9] 0.906 | [10] 0.927
